Among the data in PubChem BioAssay are composite z-score and z-score values, retold here.

Calls of active or inactive are those of the source.

Test [1] can be described thus: binders of probe aFSTL3 on microarray, primary screen, stem cell growth factor project, biochemical, small-molecule microarray, fluorescence 635/667 (AID 1064).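 Further: measures binding of the biotinylated anti-FSTL3 antibody to printed compounds.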 The following applies: higher = more signal.
The nature of test [2]: binders from COS7 lysate, DM2A8 probe, primary screen, torsin A project, cell lysate, small-molecule microarray, fluorescence 635/667 (AID 1065). The following applies: higher = more signal, COS7 lysate expressing mutant human TOR1A.
Test [3] can be described thus: binders of probe aFGF2 on microarray, primary screen, stem cell growth factor project, biochemical, small-molecule microarray, fluorescence 635/667 (AID 1067).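 Further: measures binding of biotinylated aFGF2 protein to printed compounds on slides; z-score merges feature fluorescence and signal-to-noise across triplicate slides.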 The following applies: higher = more signal.
Test [4] in a line: binders of probe aFGF10 on microarray, primary screen, stem cell growth factor project, biochemical, small-molecule microarray, fluorescence 635/667 (AID 1071).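 Further: score merges 667 nm spot intensity and signal to noise from triplicate slides.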 Conditions: higher = more signal.
Test [5] has as its target Neurogenic locus notch homolog protein 2 (Homo sapiens) (UniProt Q04721). As to the kind of experiment: Notch2 binders on small-molecule microarrays, primary screen, biochemical, small-molecule microarray, 635 nm fluorescence, stem cell growth factors (AID 1073). The following applies: Notch2 binding, higher = more signal.
For test [6], the target named is Pro-neuregulin-1, membrane-bound isoform (Homo sapiens) (UniProt Q02297). As to the kind of experiment: NRG1 binders on small-molecule microarrays, primary screen, psychiatric disease protein project, biochemical, small-molecule microarray, fluorescence 635/667 (AID 1075).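 Further: score combines 667 nm spot fluorescence with signal to noise.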 Conditions: NRG1 binding, 635 nm fluorescence, higher = more signal.
Test [7] has as its system Neuregulin-1 EGF-like domain. Put plainly: binders of neuregulin-1 EGF-like domain, primary screen, biochemical, small-molecule microarray, 635 nm fluorescence (AID 1081).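 Further: binding of the protein to compounds printed on small-molecule microarray slides.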 The following applies: small-molecule microarray binding, higher = more signal.
Test [8] in a line: FRG1 promoter luciferase signal modulators, primary screen, FRG1 inhibition for FSHD, cell-based, C2C12 myotubes, firefly/Renilla luciferase, luminescence (AID 1084). Conditions: higher = more signal, called active from +8 up or from −8 down.
Test [9] can be described thus: binders of probe aFST on microarray, primary screen, stem cell growth factor project, biochemical, small-molecule microarray, fluorescence 635/667 (AID 1086).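 Further: score merges 667 nm fluorescence with signal-to-noise of each printed compound spot.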 Conditions: higher = more signal.
The nature of test [10]: binders of probe aHhip on microarray, primary screen, stem cell growth factor project, biochemical, small-molecule microarray, fluorescence 635/667 (AID 1087).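 Further: score merges spot fluorescence at 667nm with spot signal to noise ratio.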 Conditions: higher = more signal.

Sequence of Neurogenic locus notch homolog protein 2 (Homo sapiens) (Q04721 whole entry, looked up, canonical isoform): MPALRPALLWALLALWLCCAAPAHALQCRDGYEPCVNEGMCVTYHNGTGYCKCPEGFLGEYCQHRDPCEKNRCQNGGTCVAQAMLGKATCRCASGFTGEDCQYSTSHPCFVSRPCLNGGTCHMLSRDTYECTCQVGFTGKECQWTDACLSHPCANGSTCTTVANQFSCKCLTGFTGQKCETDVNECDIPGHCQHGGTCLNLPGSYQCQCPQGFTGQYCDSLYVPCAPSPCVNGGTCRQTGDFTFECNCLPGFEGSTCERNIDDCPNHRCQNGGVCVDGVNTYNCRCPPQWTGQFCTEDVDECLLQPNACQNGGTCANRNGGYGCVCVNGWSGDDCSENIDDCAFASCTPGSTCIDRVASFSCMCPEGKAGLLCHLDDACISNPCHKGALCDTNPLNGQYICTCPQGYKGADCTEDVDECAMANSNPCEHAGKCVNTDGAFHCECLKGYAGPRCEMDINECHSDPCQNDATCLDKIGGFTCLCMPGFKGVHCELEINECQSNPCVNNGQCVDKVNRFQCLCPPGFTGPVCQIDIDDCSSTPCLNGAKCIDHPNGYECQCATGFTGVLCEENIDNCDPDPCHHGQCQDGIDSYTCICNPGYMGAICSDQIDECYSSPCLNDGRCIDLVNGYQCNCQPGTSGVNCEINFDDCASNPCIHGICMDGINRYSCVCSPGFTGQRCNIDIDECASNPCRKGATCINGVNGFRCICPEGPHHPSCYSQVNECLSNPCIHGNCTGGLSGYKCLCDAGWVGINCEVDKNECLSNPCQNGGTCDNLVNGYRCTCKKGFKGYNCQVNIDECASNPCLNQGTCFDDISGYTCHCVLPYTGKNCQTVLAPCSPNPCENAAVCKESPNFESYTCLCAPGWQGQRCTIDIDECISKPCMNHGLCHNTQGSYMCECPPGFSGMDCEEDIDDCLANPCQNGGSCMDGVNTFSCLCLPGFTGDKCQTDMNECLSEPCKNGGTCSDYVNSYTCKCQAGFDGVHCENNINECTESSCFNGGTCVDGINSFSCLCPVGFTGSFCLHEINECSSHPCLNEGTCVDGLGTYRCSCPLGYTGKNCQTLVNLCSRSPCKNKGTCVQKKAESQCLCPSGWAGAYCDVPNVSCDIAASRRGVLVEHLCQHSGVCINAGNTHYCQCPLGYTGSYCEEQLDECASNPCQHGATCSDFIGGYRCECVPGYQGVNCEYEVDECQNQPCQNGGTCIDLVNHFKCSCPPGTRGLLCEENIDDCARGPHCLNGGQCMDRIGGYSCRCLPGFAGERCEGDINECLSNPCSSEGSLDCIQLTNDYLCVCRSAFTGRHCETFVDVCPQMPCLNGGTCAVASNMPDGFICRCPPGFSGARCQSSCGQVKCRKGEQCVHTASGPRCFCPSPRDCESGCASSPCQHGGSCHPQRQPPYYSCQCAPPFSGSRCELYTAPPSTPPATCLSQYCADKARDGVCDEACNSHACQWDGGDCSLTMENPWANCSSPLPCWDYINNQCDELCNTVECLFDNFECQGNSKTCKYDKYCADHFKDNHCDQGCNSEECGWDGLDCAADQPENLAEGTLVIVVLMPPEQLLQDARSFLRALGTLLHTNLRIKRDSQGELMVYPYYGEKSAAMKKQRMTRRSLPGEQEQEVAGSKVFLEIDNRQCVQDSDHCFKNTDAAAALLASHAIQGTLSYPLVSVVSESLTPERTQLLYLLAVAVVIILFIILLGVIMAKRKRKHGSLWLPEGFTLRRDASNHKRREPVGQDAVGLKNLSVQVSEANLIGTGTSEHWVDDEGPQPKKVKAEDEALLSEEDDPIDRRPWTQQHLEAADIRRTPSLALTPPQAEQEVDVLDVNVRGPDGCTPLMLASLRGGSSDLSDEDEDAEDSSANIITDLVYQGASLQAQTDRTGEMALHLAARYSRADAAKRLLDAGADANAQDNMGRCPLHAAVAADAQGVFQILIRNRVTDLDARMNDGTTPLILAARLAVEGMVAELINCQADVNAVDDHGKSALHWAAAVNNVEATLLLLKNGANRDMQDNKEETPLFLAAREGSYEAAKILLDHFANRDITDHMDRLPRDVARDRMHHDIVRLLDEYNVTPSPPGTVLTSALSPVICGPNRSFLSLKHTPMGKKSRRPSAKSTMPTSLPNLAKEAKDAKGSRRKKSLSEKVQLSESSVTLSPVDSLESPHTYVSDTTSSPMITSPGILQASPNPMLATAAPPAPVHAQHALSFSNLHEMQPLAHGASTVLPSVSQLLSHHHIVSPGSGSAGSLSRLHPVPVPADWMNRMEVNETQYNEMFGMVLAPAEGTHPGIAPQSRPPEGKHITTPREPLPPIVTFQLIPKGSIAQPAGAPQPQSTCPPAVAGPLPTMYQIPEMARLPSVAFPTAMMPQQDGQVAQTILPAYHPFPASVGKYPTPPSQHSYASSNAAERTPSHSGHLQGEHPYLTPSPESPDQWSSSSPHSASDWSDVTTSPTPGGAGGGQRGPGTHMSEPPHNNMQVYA
Sequence of Pro-neuregulin-1, membrane-bound isoform (Homo sapiens) (Q02297 whole entry, looked up, the tested form may be a part, canonical isoform): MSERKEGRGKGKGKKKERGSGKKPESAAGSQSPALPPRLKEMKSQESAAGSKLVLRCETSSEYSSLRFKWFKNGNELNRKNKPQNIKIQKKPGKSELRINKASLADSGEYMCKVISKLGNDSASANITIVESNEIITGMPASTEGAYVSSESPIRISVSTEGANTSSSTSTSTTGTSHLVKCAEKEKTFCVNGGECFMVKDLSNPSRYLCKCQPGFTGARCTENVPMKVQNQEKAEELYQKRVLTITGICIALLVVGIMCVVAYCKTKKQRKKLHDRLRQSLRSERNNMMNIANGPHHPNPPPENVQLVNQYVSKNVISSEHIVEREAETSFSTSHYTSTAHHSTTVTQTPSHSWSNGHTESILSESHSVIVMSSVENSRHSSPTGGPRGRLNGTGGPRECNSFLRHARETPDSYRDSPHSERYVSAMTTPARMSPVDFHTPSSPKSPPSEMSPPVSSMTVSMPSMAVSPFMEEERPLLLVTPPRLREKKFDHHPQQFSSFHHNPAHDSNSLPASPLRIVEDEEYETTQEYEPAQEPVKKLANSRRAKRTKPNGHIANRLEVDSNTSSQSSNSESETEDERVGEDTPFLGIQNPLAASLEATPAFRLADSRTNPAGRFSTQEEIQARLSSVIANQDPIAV

In the case of `CC(C)c1ccc(NN2C(C(O)c3ccc4c(c3)OCO4)C=CC3C(=O)N(c4ccccc4)C(=O)C32)cc1` (stereo not given), the composite z-score in test [1] came out at 0.542; in test [2], 0.461; in test [3] it was 0.0899; in test [4], 0.839; in [5], 1.34; in test [6], 1.82. In addition, the results for the composite z-score in [7], in test [9] and in [10] were 1.24, 1.07 and 0.103, respectively. For the same compound, the z-score in test [8] was 2.22 (inactive).

On to `COC(=O)[C@H](C)NC(=O)CCC1CC(OC(=O)NCc2cccc3ccccc23)CC2(CCCC(COC(=O)NCCc3ccc(Cl)cc3)O2)O1` (stereo not given in full), for which the composite z-score was -0.489 in [1]; -0.0486 in test [2]; -0.0788 in [3]; 0.487 in test [4]; 1.09 in test [5]; 0.567 in test [6]. The composite z-score was 0.73 in test [7], 0.171 in [9] and -0.0994 in test [10]. Moreover, the z-score in test [8] was 1.93 (inactive).

Regarding `CC(C)CON=C1C[C@@H](O)[C@@H](O)[C@@H]2[C@@H]3C(=O)N([C@@H](C)c4ccccc4)C(=O)[C@@H]3CC[C@H]12`, the composite z-score in test [1] was -0.572; in test [2], -0.0881; in test [3], -0.0156; in [4], 0.915; in test [5] it was 1.01; in test [6], 0.561. Besides, the composite z-score in [7] turned out to be 1.1; in test [9] it was 0.629; in test [10] it was 0.21. For the same compound, in test [8], the z-score is -0.997 (inactive).

Turning to `CCOC(=O)C1=CCC(c2cc3ccccc3[nH]2)NC1` (stereo not given), the composite z-score in test [1] is 1.31; in test [2], 0.758; in test [3] it was -0.0629; in test [4], -0.355; in [5], 0.476; in test [6], 0.963. Further, the composite z-score in test [7] is 1.13; in test [9] it was 0.77; in test [10], -0.156. Also, the z-score in [8] is 4.17 (inactive).

For the compound `CC(=O)O[C@H]1C2=C(C(=O)[C@@H]3O[C@@H]31)[C@H]1C(C)O[C@@H]2[C@@]23C(=O)[C@@H]4O[C@@H]4[C@@H](O)C2=CO[C@H](C)[C@@H]13` (stereo not given in full), the composite z-score in test [1] was -0.295; in test [2], 0.16; in test [3] it was -0.0314; in [4] it was 0.226; in test [5] it was 0.166; in test [6], -0.274. The composite z-score was 0.377 in test [7], -0.0354 in [9] and -0.0645 in test [10]. Also, the z-score in [8] is -1.07 (inactive).

As for `COc1ccc(-c2nc3c(c4c2C[C@H](C)OC4)CN(CCC(C)C)CC3)cc1`, the composite z-score is -0.256 in test [1]; 0.39 in test [2]; -0.123 in test [3]; 0.644 in [4]; 1.04 in [5]; 0.114 in test [6]. In addition, the composite z-score in test [7] is 0.917; in test [9], 0.414; in test [10] it was -0.189. For the same compound, the z-score in test [8] is -0.145 (inactive).

Take `COc1ccc(-c2ccc3c(n2)CCCN3CC(O)CN2CCCc3nc(C)c(C)cc32)cc1` (stereo not given): the composite z-score in test [1] stood at 0.683; in test [2] it was 1.55; in test [3], 0.126; in test [4] it was 0.961; in test [5] it was 0.63; in test [6], 0.641. The composite z-score in test [7] came to 0.732; in [9], 1.02; in [10] it was 0.38. In test [8], the z-score is 3.33 (inactive).

Turning to `C#CCCCON=C1C[C@@H](O)[C@@H](O)[C@@H]2[C@@H]3C(=O)N([C@@H](C)c4ccccc4)C(=O)[C@@H]3CC[C@H]12`, the composite z-score is -0.196 in test [1]; -0.0639 in [2]; -0.127 in [3]; 0.342 in test [4]; 0.76 in [5]; 0.233 in [6]. In addition, the results for the composite z-score in [7], in [9] and in test [10] were 0.755, 0.342 and -0.0994, respectively. In addition, the z-score in test [8] was 0.548 (inactive).

For the compound `O=C1[C@H]2[C@H]3[C@H](O)[C@H](O)CC(=NOCc4ccccc4)[C@@H]3CC[C@H]2C(=O)N1Cc1ccccc1`, the composite z-score is -0.226 in test [1]; 0.304 in test [2]; -0.125 in test [3]; 0.264 in [4]; 0.758 in test [5]; -0.0975 in test [6]. In addition, the composite z-score in test [7] was 0.272; in test [9], 0.281; in test [10], -0.0672. The z-score in test [8] was 0.341 (inactive).

For the compound `COC(=O)[C@H]1COC(c2ccc(OCCCO)cc2)=N1`, the composite z-score in test [1] was 0.971; in [2] it was -0.354; in test [3] it was -0.0425; in test [4], -0.576; in test [5], 0.115; in test [6], -0.0556. Further, the composite z-score was 0.207 in [7], 0.179 in test [9] and -0.0618 in test [10]. For the same compound, the z-score in test [8] is 0.97 (inactive).

As for `C[C@@H](c1ccccc1)N1C(=O)[C@H]2[C@H]3[C@H](O)[C@H](O)CC(=NOC[C@@H](O)COCc4ccco4)[C@@H]3CC[C@H]2C1=O`, the composite z-score was 0.193 in test [1]; 0.068 in test [2]; -0.159 in test [3]; -0.141 in test [4]; -1.02 in test [5]; -0.717 in test [6]. The composite z-score was -0.647 in test [7], 0.0275 in test [9] and -0.137 in test [10]. Moreover, the z-score in test [8] is -0.0058 (inactive).

Turning to `COCCOC(=O)N1C(=O)[C@@]2(c3cc(C#CC4(O)CCCCCC4)ccc31)[C@H](c1ccc(OCCO)cc1)N1[C@H](c3ccccc3)[C@H](c3ccccc3)OC(=O)[C@H]1[C@@H]2C(=O)NC[C@H](O)c1ccccc1`, the composite z-score in test [1] was -0.0536; in [2], 1.11; in [3] it was -0.0444; in test [4] it was 0.66; in test [5], 0.837; in [6], 1.55. For the same compound, the composite z-score in [7] is 1.13; in test [9] it was 0.29; in test [10], -0.0994. Further, the z-score in test [8] is -0.294 (inactive).

On to `Cc1ccc(S[C@]2(C(=O)O)CC(=O)N(Cc3ccccc3)[C@@H]2c2ccc(CO)cc2I)cc1`, for which the composite z-score in test [1] was 0.481; in [2], -0.421; in test [3] it was -0.0494; in test [4] it was -0.333; in [5], -0.143; in test [6], 1.8. Moreover, the composite z-score is 1.03 in test [7], -0.255 in test [9] and -0.0994 in test [10]. For the same compound, the z-score in test [8] was -0.406 (inactive).

`CC1CC/C=C\[C@H]2OC34C=CCN(Cn5nnc6ccccc65)C(=O)[C@H]3N(CCO)C(=O)[C@@H]4C2C(=O)O1` (stereo not given in full): the composite z-score is 0.398 in [1]; 1.96 in [2]; -0.0778 in [3]; -0.181 in [4]; -1.29 in test [5]; 1.52 in [6]. In addition, the composite z-score is 1.43 in test [7], -0.655 in test [9] and -0.0324 in test [10]. Also, the z-score in test [8] was -0.203 (inactive).

With `C=CCOC(=O)[C@H]1[C@@H]2C(=O)O[C@@H](c3ccccc3)[C@@H](c3ccccc3)N2[C@@H](c2ccc(OCCOC(=O)[C@H]3C[C@H]4C(=O)N[C@@H](Cc5ccccc5)C(=O)N4[C@H]3c3ccc(O)cc3)cc2)[C@]12C(=O)Nc1ccccc12`, the composite z-score in test [1] is -0.298; in test [2] it was 0.0087; in test [3], -0.0692; in test [4] it was 0.349; in test [5], 0.355; in [6], 0.188. Besides, the composite z-score in test [7] was 1.29; in [9], 0.276; in [10], -0.109. Also, in test [8], the z-score was 0.458 (inactive).

For `CC(=O)OC[C@H]1O[C@H](CC=NOC[C@@H](C)[C@H](OCc2ccccc2)C(C)C)C=C[C@@H]1OC(C)=O`, the composite z-score is -0.0055 in test [1]; -0.141 in test [2]; -0.087 in test [3]; 0.0055 in test [4]; -0.0224 in test [5]; -0.254 in test [6]. For the same compound, the composite z-score is -0.712 in test [7], -0.341 in test [9] and -0.0645 in test [10]. The z-score in [8] is 0.183 (inactive).
